In PubChem BioAssay (Tox21):
Records with an inconclusive call do not appear. Values without a mark were called inactive. Active and inactive are the calls of the source. Calls come from the whole dose curve.

System: not listed separately
Assay: qHTS assay to identify small molecule agonists or antagonists of the thyroid stimulating hormone receptor (TSHR) signaling pathway - wild type cell line counter screen (AID 1259384)
Details: HEK293 wild type, cAMP HTRF counter-screen; series mostly up to 92.4 µM; cAMP activity change: at the top concentration
Outline: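 Counter screen in untransfected Hek293: compounds (15-point titration, triplicate) plus phosphodiesterase inhibitor Ro20-1724 added after 18 h plating; 30 min RT. Intracellular cAMP via competitive d2/cryptate immunoassay, 1 h incubation.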
% is set by controls: 0 for no effect and ±100 for the full control effect.

Row | SMILES | cAMP activity change
1 | COc1ccc(S(=O)(=O)N2C(=O)[C@@](c3ccccc3OC)(N3C[C@H](O)C[C@H]3C(=O)N(C)C)c3cc(Cl)ccc32)c(OC)c1 | 3.43%
2 | O=C(c1ccc(F)cc1)C1CCN(CCn2c(=S)[nH]c3ccccc3c2=O)CC1 | 3.69% [at 42.5 µM, active compounds read high]
3 | O=C(O)C1(C(=O)Nc2ccc(Cl)cc2Cl)CC1 | 2.93%
4 | O=C(O)c1ccco1 | -2.69%
5 | CCOc1ccc(N)c([N+](=O)[O-])c1 | -1.1%
6 | O=C(O)c1nc(Cl)c(Cl)c(Cl)c1Cl | 2.72%
7 | CN(C)C(=O)NC1(c2ccccc2)CCN(CC[C@@]2(c3ccc(F)c(F)c3)CN(C(=O)c3ccccc3)CCO2)CC1 | 0.228%
8 | CC(=O)[O][Al] | 1.15%
9 | C=C1C(=C/C=C2\CCC[C@]3(C)[C@@H]([C@H](C)/C=C/[C@@H](O)C4CC4)CC[C@@H]23)C[C@@H](O)C[C@@H]1O | -2.38% [at 42.5 µM, active compounds read high]
10 | Cc1cccc(C)c1OCC(=O)N[C@@H](Cc1ccccc1)[C@@H](O)C[C@H](Cc1ccccc1)NC(=O)[C@H](C(C)C)N1CCCNC1=O | -3.83% [at 42.5 µM, active compounds read high]
11 | CCOC(=O)NCCOc1ccc(Oc2ccccc2)cc1 | 5.18%
12 | CC(=O)[O][Al][O]C(C)=O | 2.75%
13 | CCN(CC)CCOC(=O)C(Cc1cccc2ccccc12)CC1CCCO1 (stereo unspecified) | 2.84% [at 42.5 µM, active compounds read high]
14 | CCCCCCc1ccc(-c2ccc(C#N)cc2)cc1 | -9.21%
15 | CN(C)CCN(Cc1ccc(Cl)cc1)c1ccccn1 | 1.98% [at 42.5 µM, active compounds read high]
16 | Cc1ccc(C(C)OC(=O)C2(C)CCC(C(=O)O)C2(C)C)cc1 (stereo unspecified) | -4.25% [at 42.5 µM, active compounds read high]
17 | CCOc1ccc(N=Nc2ccc(/C=C/c3ccc(N=Nc4ccc(OCC)cc4)cc3S(=O)(=O)O)c(S(=O)(=O)O)c2)cc1 | 7.8%
18 | CCOC(=O)C(F)(F)F | -0.736%
19 | CC[N+]1(CC)CCC(=C(c2ccccc2)c2ccccc2)C1C (stereo unspecified) | 1.54% [at 42.5 µM, active compounds read high]
20 | CNCCCN1c2ccccc2CCc2ccccc21 | 2.47% [at 42.5 µM, active compounds read high]
21 | O=C(OCCCCCCOC(=O)c1ccccc1)c1ccccc1 | 2.73%

Target: Thyrotropin receptor (Homo sapiens) (UniProt P16473)
Sequence (P16473 whole entry, looked up): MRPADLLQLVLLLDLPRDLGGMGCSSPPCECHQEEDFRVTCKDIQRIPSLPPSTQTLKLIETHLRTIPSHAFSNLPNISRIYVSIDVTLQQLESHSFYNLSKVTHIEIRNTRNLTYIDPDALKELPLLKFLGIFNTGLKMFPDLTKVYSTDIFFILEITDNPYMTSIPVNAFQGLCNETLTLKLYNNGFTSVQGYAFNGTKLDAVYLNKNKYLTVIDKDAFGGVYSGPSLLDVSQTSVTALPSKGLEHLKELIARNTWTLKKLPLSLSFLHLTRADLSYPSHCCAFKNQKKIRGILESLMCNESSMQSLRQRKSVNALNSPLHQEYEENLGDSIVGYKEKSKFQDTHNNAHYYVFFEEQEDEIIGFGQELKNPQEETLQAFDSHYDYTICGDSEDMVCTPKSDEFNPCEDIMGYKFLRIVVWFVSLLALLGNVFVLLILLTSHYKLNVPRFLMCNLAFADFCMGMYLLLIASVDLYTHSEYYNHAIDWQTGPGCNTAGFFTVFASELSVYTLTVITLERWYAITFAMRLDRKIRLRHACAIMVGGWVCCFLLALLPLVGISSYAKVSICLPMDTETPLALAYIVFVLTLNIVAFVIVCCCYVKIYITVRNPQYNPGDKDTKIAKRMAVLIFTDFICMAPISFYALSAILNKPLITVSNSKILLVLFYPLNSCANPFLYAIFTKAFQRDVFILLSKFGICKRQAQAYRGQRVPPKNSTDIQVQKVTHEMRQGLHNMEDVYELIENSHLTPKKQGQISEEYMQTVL
Assay: qHTS assay to identify small molecule antagonists of the thyroid stimulating hormone receptor (TSHR) signaling pathway (AID 1259385); note: nearly all actives have a fitted effect of over 20% in size; note: potency is the fitted concentration of half-maximal effect
Details: TSHR-HEK293 cAMP HTRF, TSH-stimulated antagonist mode; series mostly up to 92.4 µM; activity change, negative = inhibition: at the top concentration
Outline: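 Antagonist mode: compound-treated TSHR-expressing HEK293 cells were stimulated with 1.5 ng/mL TSH (final) in presence of Ro20-1724 for 30 min at RT. HTRF cAMP detection after 1 h; each compound tested at 15 concentrations, triplicate.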

Row | SMILES | activity change, negative = inhibition | Potency
22 | COc1ccc(S(=O)(=O)N2C(=O)[C@@](c3ccccc3OC)(N3C[C@H](O)C[C@H]3C(=O)N(C)C)c3cc(Cl)ccc32)c(OC)c1 | -6.54% | –
23 | O=C(O)C1(C(=O)Nc2ccc(Cl)cc2Cl)CC1 | -0.0183% | –
24 | C#Cc1cccc(Nc2ncnc3cc(OCCOC)c(OCCOC)cc23)c1 | -7.32% [at 42.5 µM] | –
25 | ClCCOCCOCCCl | 2.01% | –
26 | O=C(O)c1ccco1 | 0.64% | –
27 | C=CC(=O)OCCOCCOCCOCCOC(=O)C=C | – | inactive
28 | CCCCCCOC(=O)NC(=N)c1ccc(NCc2nc3cc(C(=O)N(CCC(=O)OCC)c4ccccn4)ccc3n2C)cc1 | – | 29.8 µM (active)
29 | Cc1oc2c(NC(=O)c3c(Cl)cccc3Cl)cccc2c1C(C)(C)O | 4.71% | –
30 | CCOc1ccc(N)c([N+](=O)[O-])c1 | -1.34% | –
31 | O=C(O)c1nc(Cl)c(Cl)c(Cl)c1Cl | 1.14% | –
32 | CN(C)C(=O)NC1(c2ccccc2)CCN(CC[C@@]2(c3ccc(F)c(F)c3)CN(C(=O)c3ccccc3)CCO2)CC1 | -2.69% | –
33 | C=C1C(=C/C=C2\CCC[C@]3(C)[C@@H]([C@H](C)/C=C/[C@@H](O)C4CC4)CC[C@@H]23)C[C@@H](O)C[C@@H]1O | 5.4% [at 42.5 µM] | –
34 | CCOC(=O)NCCOc1ccc(Oc2ccccc2)cc1 | 0.651% | –
35 | O=C(Nc1ccc(S(=O)(=O)N2CCOCC2)cc1)c1cc(Cl)ccc1NS(=O)(=O)c1ccc(Cl)s1 | -4.34% [at 42.5 µM] | –
36 | CCCCCCc1ccc(-c2ccc(C#N)cc2)cc1 | -7.8% | –
37 | CN(C)CCN(Cc1ccc(Cl)cc1)c1ccccn1 | -0.422% [at 42.5 µM] | –
38 | Cc1ccc(C(C)OC(=O)C2(C)CCC(C(=O)O)C2(C)C)cc1 (stereo unspecified) | -0.804% [at 42.5 µM] | –
39 | CCOc1ccc(N=Nc2ccc(/C=C/c3ccc(N=Nc4ccc(OCC)cc4)cc3S(=O)(=O)O)c(S(=O)(=O)O)c2)cc1 | -5.08% | –
40 | CCOC(=O)C(F)(F)F | -0.936% | –
41 | CC[N+]1(CC)CCC(=C(c2ccccc2)c2ccccc2)C1C (stereo unspecified) | 2.63% [at 42.5 µM] | –
